Screening data (PubChem BioAssay)
D3 antag: D3 dopamine receptor (human) antagonism | max response, negative = inhibition, % | D3R cells, DiscoveRx beta-arrestin luminescence, antagonist mode; active compounds read low | P35462 | hit rate 2.5% among 360,000; in the data active = max response below about -50%; inconclusive = no clear call, values can overlap the other calls; also: % is scaled to controls: 0 for no effect and ±100 for the full control effect
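Cells expressing the human receptor were seeded at 1500 cells/well, incubated overnight at 37 degrees C in 5% CO2, then exposed to library compounds with dopamine controls for 90 minutes at 37 degrees C before luminescent detection.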
BRCA1 expr up: BRCA1 expression activation; Potency, µM (titrated, usually from 46.1 µM), for inactives: at the top dose activation, hits mostly activators; MCF7-BRCA1-FFLuc reporter, luminescence, 48 h; response scale: scaled: vehicle 0%, 10 µM genistein 100%; hit rate 1.1% among 380,000; also: potency is read from the fitted curve at half-maximal effect; nearly all actives have a fitted effect of over 80% in size
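MCF7 cells carrying a BRCA1-firefly luciferase reporter (2000 cells/well, phenol-red free MEM) were attached for 2 h at 37 °C, then given compounds for 48 h. Luminescence was read 15 min after luciferase reagent; activity normalized to genistein (10 microM) and DMSO.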
RGS4 inhibitor: inhibitors of human regulator of G protein signaling 4. hit rate 0.039% among 390,000. Potency, µM (doses to about 114 µM), inactives show at the highest dose activity change, negative = inhibition, hits mostly inhibitors. AID 504845. Transcreener GDP fluorescence polarization, RGS4-accelerated GTP hydrolysis. P49798; also: potency is read from the fitted curve at half-maximal effect; % is scaled to controls: 0 for no effect and ±100 for the full control effect; nearly all actives have a fitted effect of over 75% in size
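MLSMR compounds (23 nl, pin-transferred) preincubated 10 min at room temperature with a 500nM (2x) first reagent, then RGS4 at 900nM (2x) plus Transcreener GDP mix added; fluorescence polarization (620/688 nm) read before and after 90 min at 30 °C.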
DRD3 agonist: D3 dopamine receptor (human) agonism; P35462; D3R DiscoveRx beta-arrestin cells, luminescence, 90 min; max activation, %; hit rate 0.58% among 410,000; AID 652048; in the data active = max activation above about 30%; also: 0% is about no effect
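Agonist-mode cell screen: cells plated at 1500/well and incubated overnight at 37 °C, then exposed to library compounds for 90 min at 37 °C. Detection reagent was added for 30–60 min at room temperature, and luminescence was read.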
PTHR1 agonist: PTHR1 (human) receptor agonism | Q03431 | HEK293 GP2 PTHR1 cells, GloSensor cAMP luminescence, 1 h | Potency, µM (titrated, usually from 115 µM), for the others: top-dose activation, hits mostly activators | hit rate 0.075% among 410,000; also: potency is read from the fitted curve at half-maximal effect; nearly all actives have a fitted effect of over 55% in size
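HEK-293-derived GP2 cells expressing PTHR1 and a GloSensor cAMP reporter, 3,000/well, plated overnight, given luciferin plus IBMX (each 0.5 mM as added) for 1 h at 37 °C, then compound for 1 h at 37 °C. Luminescence was read after 15 min at room temperature.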
B2AR arrestin: agonists driving beta-arrestin recruitment to human beta2-adrenergic receptor. P07550. beta-arrestin recruitment to beta2AR, cell-based reporter. Potency, µM (top dose mostly 46.1 µM), for inactives: at the top dose activation, hits mostly activators. hit rate 0.02% among 330,000. AID 492947;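 also: potency is read from the fitted curve at half-maximal effect; 0% = DMSO controls and full agonism = EC100 isoproterenol or metaproterenol; nearly all actives have a fitted effect of over 65% in size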
Target sequence (P07550 whole entry, looked up): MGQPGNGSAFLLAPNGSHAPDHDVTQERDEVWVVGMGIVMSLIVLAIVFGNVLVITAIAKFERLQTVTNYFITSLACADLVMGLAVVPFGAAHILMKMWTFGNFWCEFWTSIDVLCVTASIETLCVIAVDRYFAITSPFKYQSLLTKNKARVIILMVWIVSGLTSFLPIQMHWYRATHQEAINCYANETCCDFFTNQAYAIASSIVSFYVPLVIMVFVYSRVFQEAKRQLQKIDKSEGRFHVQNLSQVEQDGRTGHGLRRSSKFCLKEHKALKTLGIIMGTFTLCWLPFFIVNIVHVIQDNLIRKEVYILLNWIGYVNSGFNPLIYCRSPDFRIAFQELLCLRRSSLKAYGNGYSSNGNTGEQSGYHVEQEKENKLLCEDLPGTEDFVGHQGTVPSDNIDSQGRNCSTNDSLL
* hit, by the source's call; i = inactive; ? = inconclusive; . = no result given; [ ] = dose if it differs, or a comment. Shown are actives, neighbours in structure and some others; about 3.7% of the full set was active somewhere. Unless noted, calls follow the shape of the dose curve; as a rule, active = well fitted curve in the direction sought with a large enough effect; inconclusive = small, poorly fitted or top-dose-only effect, or another doubt; inactive = no such curve, though single readings can be large; an effect the other way counts as inactive or inconclusive.

SMILES	D3 antag	BRCA1 expr up	RGS4 inhibitor	DRD3 agonist	PTHR1 agonist	B2AR arrestin
O=C1N/C(=N/N=C/c2ccccc2O)SC1Cc1ccc(F)cc1 (stereo unspecified)	-55.8*	-86.7%	0.5%	-17.2	-2.5%	4.4%
COc1cc(Cl)c(NC(=O)c2cc(CN3CCCC3)on2)c(OC)c1	.	-30.4%	-5.6%	-6.1	-17.8%	.
CCC(C)c1ccccc1N1CC(C(=O)N2CCN(S(=O)(=O)c3ccccc3Br)CC2)CC1=O (stereo unspecified)	2.2	-4.1%	1.0%	3.4	i	-0.9%
COCCCn1c(SCc2ccccc2)nc2cc(OC)c(OC)cc2c1=N	34.1	-56.0%	18.5%	30.5*	i	0.0%
NC(=S)N=Nc1c(O)[nH]c2c(Br)cc(Br)cc12	-28.6	-57.9%	-36.7%	-6.9	-2.6%	-0.7%
O=C(c1ccc(F)cc1F)N1CCN(c2ccccn2)CC1	-10.9	36.6%	-3.8%	6.8	i	-0.1%
COc1ccc2sc(N(CCN(C)C)C(=O)/C=C/c3cccs3)nc2c1	-86.0*	-38.2%	7.6%	-17.0	i	0.1%
CCOC(=O)c1c(C)[nH]c(C)c1S(=O)(=O)NCC1CCN(Cc2ccccc2F)CC1	-20.6	6.4%	-0.1%	-16.7	i	0.2%
CCCCNC(=O)C1(C)CCN1C(=O)c1ccc(C(F)(F)F)nc1C (stereo unspecified)	-5.6	21.3%	.	-4.4	-22.8%	.
CCOC(=O)c1cnn(-c2ccccc2)c1NC(=O)c1ccccc1	11.9	0.8%	-6.6%	16.8	i	0.5%
CCCCSCCCNC(=O)c1ccc2c(c1)N(CC)C(=O)c1ccccc1S2=O (stereo unspecified)	0.2	-37.7%	-18.4%	-1.6	28.8%	-0.7%
CNc1ncnc2c1ncn2[C@H]1CN(CCOC)C[C@@H](CO)O1	-55.9*	0.0%	.	5.4	-9.6%	.
COc1ccccc1C(=O)NNC1=C(C(=O)C(F)(F)F)CCC1	-57.0*	-91.9%	-29.7%	-34.1	i	0.7%
C=CCNCCOc1ccccc1-c1ccccc1	-63.8*	-21.6%	-26.6%	-17.5	-14.1%	0.5%
Cc1cc(C)nc(SCc2ccc(C(=O)N/N=C/c3ccco3)cc2)n1	-17.9	19.2%	-30.9%	1.4	i	0.1%
CCn1c(=O)cc(SCC(=O)NCCCN2CCN(c3ccc(F)cc3)CC2)c2ccccc21	-67.9*	-1.3%	-26.1%	-48.5	-13.3%	-0.2%
Cc1nnc(NC(=O)C23CC4CC(CC(C4)C2)C3)s1	15.4	1.7%	16.9%	4.9	i	0.5%
O=C(Nc1nnc(C2CC2)s1)c1ccc(Cl)c(S(=O)(=O)N2CCc3ccccc3C2)c1	0.0	-32.4%	-34.7%	41.2*	-24.5%	0.9%
CCCN(CCC)CCCNC(=O)c1nn(-c2cccc(OC)c2)c(=O)c2ccccc12	-6.7	8.4%	1.0%	-2.5	i	-0.4%
CCOC(=O)c1c(C)n(C)c2ccc(OC)c(NC(=O)CCN3CCC(Cc4ccccc4)CC3)c12	-120.4*	-16.3%	-7.4%	-20.8	i	0.5%
O=C1NC[C@H](CCCCN2C[C@H](Cc3ccccc3)N(CCC3CCCCC3)C(=O)C2=O)N(CCc2ccccc2)C1=O	-9.2	14.9%	.	-8.9	-87.2%	.
Cc1cc(NC(=O)C2Oc3ccccc3OC2C)no1 (stereo unspecified)	-138.0*	-28.7%	7.4%	1.2	i	-0.1%
CC1CCN(CCCNC(=O)c2cc3c(=O)n(C)c4ccccc4c3n2C)CC1	-83.4*	-4.2%	6.7%	-16.4	-4.5%	0.3%
N=C(C[C@@H](O)COc1ccccc1-c1ccccc1)N1CCCCC1	.	.	i	.	.	.
CC(C)(C)NS(=O)(=O)c1cccc(S(=O)(=O)c2cccc(S(=O)(=O)NC(C)(C)C)c2)c1	-122.5*	-67.2%	-14.2%	-9.7	-36.2%	-0.7%
COc1cc(Cl)ccc1OC1(C)CCN(Cc2ccccc2OC(F)F)C1 (stereo unspecified)	?	-17.0%	.	-18.3	2.5%	.
O=C(NCC1CCCO1)c1ccc(COc2ccccc2)cc1 (stereo unspecified)	0.5	11.2µM*	9.4%	-0.6	-19.0%	0.0%
